AID923: qHTS Assay for Allosteric/Competitive Inhibitors of Caspase-1: Spectroscopic Profiling in AFC Spectral Region | compound fluorescence, AFC spectral region (405/520 nm) | 75,000 tested, 1.1% active | Potency, µM (highest dose often 57.5 µM), for inactives: top-dose fluorescence increase, usual class: activators; note: potency is the fitted concentration of half-maximal effect; 0% is about no effect
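Baseline compound fluorescence (AFC region, 405 nm ex/520 nm em) taken from the intercept of kinetic reads with 50 nM caspase-1 and 5 uM Ac-WEHD-AFC; normalized to an on-plate AFC standard curve; compounds titrated up to 57 uM.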
CRE-bla Fsk: Cell signaling CRE-BLA (Fsk stim); CHO CRE-bla reporter (cAMP response element driving beta-lactamase), forskolin EC10, beta-lactamase ratio; Potency, µM (titrated, usually from 38.2 µM), for inactives: top-dose activity change, negative = inhibition, usual class: activators; 71,000 tested, 2.5% active; active = well fitted activation curve with a large enough effect in the signal ratio, with a control signal flat, not every such curve was filed as active; inconclusive = small, poorly fitted or top-dose-only effect, or effect the other way, or a change in a side signal; the % refers to the signal ratio; note: potency is the fitted concentration of half-maximal effect; % of control where 0% means no effect
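Cells were plated overnight at 37 °C, exposed to compound titrations plus EC10 NKH 477 for 3 h, then given CCF4 dye for 2 h at room temperature. Blue/green (460/530 nm) ratio was converted to %Activity and AC50 values calculated.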
4-MU autofl: qHTS Assay for Spectroscopic Profiling in 4-MU Spectral Region. compound autofluorescence, 340/450 nm, 4-MU equivalents; stronger effect = higher value. 59,000 tested, 11% active. max dye-equivalent concentration, M. AID 589, 2007; in the data active = max dye-equivalent concentration above about 10 nM; inconclusive = mostly about 1.1 nM to 9.6 nM
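Compounds in 100 mM Tris, pH 8.0, sat 15 min at room temperature before fluorescence was read at 340 nm excitation/450 nm emission; a per-plate six-point 4-MU standard curve converted signals to dye-equivalent concentration at each compound concentration.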
HADH2 inh: qHTS Assay for Inhibitors of HADH2 (Hydroxyacyl-Coenzyme A Dehydrogenase, Type II); 3-hydroxyacyl-CoA dehydrogenase type-2 (Homo sapiens), Q99714; recombinant HADH2, NADH fluorescence, beta-hydroxybutyryl-CoA; Potency, µM (titrated, usually from 57.1 µM), without a hit: at the top dose activity change, negative = inhibition, most hits filed as inhibitors; 73,000 tested, 3.4% active; AID 886, 2007; note: potency is the fitted concentration of half-maximal effect; % is set by controls: 0 for no effect and ±100 for the full control effect; nearly all actives have a fitted effect of over 60% in size
Target sequence (Q99714 whole entry, looked up, one chain of several): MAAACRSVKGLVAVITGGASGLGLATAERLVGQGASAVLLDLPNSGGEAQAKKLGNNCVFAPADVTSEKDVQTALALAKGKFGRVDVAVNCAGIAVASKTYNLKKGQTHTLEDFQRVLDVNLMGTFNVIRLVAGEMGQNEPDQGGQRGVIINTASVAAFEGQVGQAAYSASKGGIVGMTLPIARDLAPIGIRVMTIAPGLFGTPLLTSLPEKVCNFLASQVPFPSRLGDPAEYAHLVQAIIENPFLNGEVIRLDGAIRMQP
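20 nM HADH2 + cpd, 15 min RT; add 1 mM NAD+/90 uM beta-hydroxybutyryl-CoA; kinetic fluorescence 360/450 nm, 4 min. Tris-HCl pH 9.0, 0.01% Tween-20.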
HSD17B inhib: qHTS Assay for Inhibitors of HSD17B4, hydroxysteroid (17-beta) dehydrogenase 4. AID 893, 2007. 75,000 tested, 7.6% active. recombinant HSD17B10, NADH fluorescence kinetic. Potency, µM (top dose mostly 57.1 µM), without a hit: at the highest dose activity change, negative = inhibition, most hits filed as inhibitors. 3-hydroxyacyl-CoA dehydrogenase type-2 (Homo sapiens), Q99714;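 note: the protocol describes HADH2 (HSD17B10) and not the HSD17B4 of the title; potency is the fitted concentration of half-maximal effect; % is set by controls: 0 for no effect and ±100 for the full control effect; nearly all actives have a fitted effect of over 70% in size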
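His-tagged E. coli-expressed HADH2 at 20 nM in 100 mM Tris-HCl pH 9.0 with 0.01 % Tween-20, preincubated 15 min with compound at room temperature. Reaction with 1 mM NAD+ and 90 uM beta-hydroxybutyryl coenzyme A; NADH fluorescence (360/450 nm) read kinetically over 4 min, last minus first point.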
A350 fluor: qHTS Assay for Spectroscopic Profiling in A350 Spectral Region. Compound autofluorescence, 340/450 nm, Alexa 350 dye-equivalents; stronger effect = higher value. 59,000 tested, 11% active. max dye-equivalent concentration, M; in the data active = max dye-equivalent concentration above about 10 nM; inconclusive = mostly about 1.1 nM to 9.6 nM
* marks the source's active call; other numbers are inactive results; i = inactive; ? = inconclusive; nt = not tested or not shown; [ ] = dose if it differs, or a comment. This is a sample that favours compounds with a hit; in the whole collection about 14% have one here. Unless noted, calls come from the whole dose curve; as a rule, active = well fitted curve in the direction sought with a large enough effect; inconclusive = small, poorly fitted or top-dose-only effect, or another doubt; inactive = no such curve, though single readings can be large; an effect the other way counts as inactive or inconclusive.

SMILES | AID923 | CRE-bla Fsk | 4-MU autofl | HADH2 inh | HSD17B inhib | A350 fluor
O=C1Cn2c(nc3ccccc32)-c2ccccc2N1 | 1% | 0% | ? | 0% | -26% | ?
OC(CN1C2=NCCN2c2ccccc21)c1ccccc1 (stereo not drawn) | 0% | 0% | 3.2e-07M* | -10% | 11% | 2.7e-07M*
O=C(Nc1ccc2oc(-c3ccccc3Cl)nc2c1)c1cncc(Br)c1 | 0% | 0.5µM* | ? | -10% | 25µM* | ?
CCn1c(SCC(=O)Nc2oc(-c3ccccc3)c(-c3ccccc3)c2C#N)nnc1-c1ccco1 | 3% | ? | i | ? | ? | i
Cc1ccc(N(Cc2ccccc2)Cc2ccccc2)cc1 | 0%[11.5 µM] | ? | i | 5%[11.4 µM] | 3%[11.4 µM] | i
NC(N)=NCCSSCCN=C(N)N | nt | -3% | i | 5% | nt | i
Cn1c(=NC(=O)CSCC(=O)N2CCCC2)sc2ccccc21 | 0% | ? | 2.3e-08M* | 1% | -1% | 2.2e-08M*
COC(=O)c1[nH]c2ccc(Cl)cc2c1NC(=O)CN1CCC(C(N)=O)CC1 | 1% | 10% | ? | ? | ? | ?
N#C/C(=C(/O)COC(=O)CCc1ccc(S(=O)(=O)N2CCOCC2)cc1)c1nc2ccccc2[nH]1 | 13% | -12% | 1e-08M* | -15% | ? | 1.3e-08M*
Cc1ccc(-c2nc(CN(C)C)cc(CN(C)C)c2O)cc1 | 1% | ? | 4.5e-07M* | 25µM* | 32µM* | 4.3e-07M*
CC(=O)c1ccc(Nc2ncnc3c2oc2ccccc23)cc1 | -1% | ? | 3.1e-08M* | -3% | -6% | 3.4e-08M*
COC(=O)c1cc(OC)c(=O)c2c(OC)c(OC)ccc2c1 | 1% | nt | nt | nt | -1% | nt
CCCCC=O | 3% | -6% | nt | -5% | 1% | nt
CCCN(CCC)C(=O)SCC | -1% | -1% | nt | -6% | 2% | nt
O=C(Nc1ccc(Br)c2cccnc12)c1ccc(Cn2cc(Cl)cn2)o1 | -1% | -1% | 1.1e-08M* | 0% | -1% | 1.2e-08M*
CN(C)CCNC(=O)c1cc2ccccc2oc1=O | -1% | 1% | 2.2e-08M* | -14% | 32µM* | 1.9e-08M*
Cc1cc(C)c(C#N)c(N2CCSCC2)n1 | 2% | ? | 5e-08M* | ? | 25µM* | 5.9e-08M*
CC(=O)Nc1cc(-c2ccccc2)ccc1O | -3% | 5% | i | -5% | 6% | i
CCCC(=O)Nc1ccc2nc(SCC(=O)Nc3nccs3)sc2c1 | 0% | -6% | i | -17% | -12% | i
C=CCCCCCCCCCCC/C=C/C(O)COC(C)=O (stereo not drawn) | -1% | nt | nt | nt | -10% | nt
CCOC(=O)CSCc1nc(-c2ccc(Cl)cc2)oc1C | 2% | 8% | nt | -9% | 32µM* | nt
CCN(C(C)=O)c1nnc(CSc2nc3ccccc3s2)s1 | 0% | 13µM* | i | -11% | ? | i
